Source: PubChem BioAssay (NCI)
About 83,000 compounds went through this panel and 20% of them were active in at least one assay; those are over-represented in the sample as a whole.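 The endpoint reported here, percent growth, reads 100 for growth as untreated, 0 for no net growth and -100 for all cells dead.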 Calls of active or inactive are those of the source. Rule for the calls: active = growth percent below 10; inactive = the rest.

The compounds below were run on LOX IMVI melanoma (assay: NCI-60 one-dose screen, 48 h (100 = growth as untreated, 0 = no growth, -100 = all killed)). Settings: 10 µM.

| Structure (SMILES) | growth |
| --- | --- |
| Cc1c(-c2ccccc2)[nH]c2ccccc12 | 81.5% (inactive) |
| COc1ccc(C(C#N)=C2C=CC(=NO)C=C2)cc1 | 59.5% (inactive) |
| COc1ccc(N)c2c1C(=O)c1ccccc1C2=O | 104% (inactive) |
| CC[C@@]1(OC(=O)CN(C)C)C(=O)OCc2c1cc1n(c2=O)Cc2cc3c(N)cccc3nc2-1 | -39.3% (active) |
| N#CC(=C1C=CC(=NO)C=C1)c1ccccc1 | -6.53% (active) |
| Cc1cc(N=C2C=CC(=[N+](C)C)C=C2)c(N)cc1N | 79% (inactive) |
| COc1cc(N)ccc1Nc1c2ccccc2nc2ccccc12 | -23.6% (active) |
| O=C1C=CC(=O)N1c1ccc(N2C(=O)C=CC2=O)cc1 | 85% (inactive) |
| Cc1cc(Cl)ccc1NC(=O)/C(Cl)=C1/Sc2ccccc2NC1=O | 73.6% (inactive) |
| Cc1cc(C)c(N2C(=O)CC(Sc3ccccc3N)C2=O)c(C)c1 (stereo unspecified) | 69.9% (inactive) |
| O=C(NC(=S)Nc1ccccn1)c1ccccc1 | 94.9% (inactive) |
| ClCCn1c(CCl)nc2ccc(Cl)cc21 | 2.97% (active) |
| N#C/C(=C/N1C(=O)/C(=C/c2ccc([N+](=O)[O-])cc2)SC1=S)c1nc2ccccc2s1 | 88% (inactive) |
| CN(C)CCNc1cccc2sc3ccc(O)cc3c(=O)c12 | 18.3% (inactive) |
| NCc1c(O)ccc2ccccc12 | 101% (inactive) |
| CN(CC(=O)O)c1ccc(/C=C/c2ccnc3ccccc23)cc1 | 94.8% (inactive) |
